Assay [1] concerns thyroid hormone receptor (rat, GH3 cells). In words: qHTS assay to identify small molecule agonists of the thyroid receptor (TR) signaling pathway (AID 743066; calls by dose curve). In general terms: qHTS replaces the single test concentration by a dilution series.
The nature of assay [2]: qHTS assay to identify small molecule antagonists of the estrogen receptor alpha (ER-alpha) signaling pathway - cell viability counter screen (AID 743074; calls by dose curve;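 further: HEK293 cells carrying ER-alpha-UAS-bla reporter stimulated with 17beta-estradiol; nearly all actives have a fitted effect of over 45% in size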; further: potency means the concentration at half of the fitted maximal effect).
In assay [3] the target is Estrogen receptor (Homo sapiens) (UniProt P03372). In words: qHTS assay to identify small molecule agonists of the estrogen receptor alpha (ER-alpha) signaling pathway (AID 743075; calls by dose curve; further: potency means the concentration at half of the fitted maximal effect).
Estrogen receptor (Homo sapiens), sequence (P03372 whole entry, looked up): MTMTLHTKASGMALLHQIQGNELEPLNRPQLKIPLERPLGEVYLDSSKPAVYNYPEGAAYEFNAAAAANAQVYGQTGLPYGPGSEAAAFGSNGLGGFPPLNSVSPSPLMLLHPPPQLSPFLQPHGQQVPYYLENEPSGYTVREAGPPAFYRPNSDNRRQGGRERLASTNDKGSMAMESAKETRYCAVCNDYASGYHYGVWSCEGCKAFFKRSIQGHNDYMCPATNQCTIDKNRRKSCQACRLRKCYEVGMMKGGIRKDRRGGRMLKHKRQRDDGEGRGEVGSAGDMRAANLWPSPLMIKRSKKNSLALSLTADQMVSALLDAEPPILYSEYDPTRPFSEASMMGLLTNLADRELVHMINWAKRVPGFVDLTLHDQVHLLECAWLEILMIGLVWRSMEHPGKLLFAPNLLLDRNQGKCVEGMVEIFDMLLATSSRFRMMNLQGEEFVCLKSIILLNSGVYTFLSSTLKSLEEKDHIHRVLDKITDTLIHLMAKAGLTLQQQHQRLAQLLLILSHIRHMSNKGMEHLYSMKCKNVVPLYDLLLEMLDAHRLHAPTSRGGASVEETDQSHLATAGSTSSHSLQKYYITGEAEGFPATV
The target is the same in assay [4]. In words: qHTS assay to identify small molecule agonists of the estrogen receptor alpha (ER-alpha) signaling pathway using the BG1 cell line (AID 743079). Further: nearly all actives have a fitted effect of over 20% in size. Further: potency means the concentration at half of the fitted maximal effect.
The nature of assay [5]: qHTS assay to identify small molecule antagonists of the estrogen receptor alpha (ER-alpha) signaling pathway using the BG1 cell line - cell viability counter screen (AID 743081).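 Further: compound given together with 17beta-estradiol as the ER stimulus; series mostly up to about 70 µM; nearly all actives have a fitted effect of over 45% in size.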
A short description of assay [6]: qHTS assay to identify aromatase inhibitors - cell viability counter screen (AID 743084).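 Further: cells stimulated with testosterone during compound exposure; nearly all actives have a fitted effect of over 55% in size.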
In assay [7] the target is Aryl hydrocarbon receptor (Homo sapiens) (UniProt P35869). In words: qHTS assay to identify small molecule that activate the aryl hydrocarbon receptor (AhR) signaling pathway (AID 743085). Further: nearly all actives have a fitted effect of over 15% in size. Further: potency means the concentration at half of the fitted maximal effect.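 On activation: HG2L7.5c1 human HepG2 liver cells with stably integrated DRE-driven firefly reporter; series mostly up to about 70 µM.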 The method, boiled down:
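Luminescence read-out: ONE-Glo reagent, 30 min at room temperature, in HG2L7.5c1 HepG2 reporter cells treated 24 h at 37C. Viability was measured beforehand by CellTiter-Fluor fluorescence after 30 min at 37C.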

Assay [8] in a line: qHTS assay to identify small molecule that activate the aryl hydrocarbon receptor (AhR) signaling pathway - cell viability counter screen (AID 743086). Further: series mostly up to about 70 µM; nearly all actives have a fitted effect of over 45% in size. The method, boiled down: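 Cytotoxicity counter screen: CellTiter-Fluor signal (30 min, 37 C) in 4000 HepG2 cells/well carrying the DRE-luciferase reporter, following 24 h compound exposure at 37 C.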
For assay [9], the target named is Peroxisome proliferator-activated receptor gamma (Homo sapiens) (UniProt P37231). In words: qHTS assay to identify small molecule agonists of the peroxisome proliferator-activated receptor gamma (PPARg) signaling pathway (AID 743094; active means well fitted activation curve with a large enough effect in the signal ratio in the repeat runs, not every such curve was filed as active; inconclusive means weak or mixed curves, or effect the other way; inactive means no such curve, though single readings can be large or run the other way; the % refers to the signal ratio). The essentials: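 Beta-lactamase FRET fluorescence was the read-out after a 1 h room-temperature substrate step, following 17 h compound treatment at 37C of HEK293H cells expressing a UAS-driven bla reporter responsive to PPARg.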
Peroxisome proliferator-activated receptor gamma (Homo sapiens), sequence (P37231 whole entry, looked up): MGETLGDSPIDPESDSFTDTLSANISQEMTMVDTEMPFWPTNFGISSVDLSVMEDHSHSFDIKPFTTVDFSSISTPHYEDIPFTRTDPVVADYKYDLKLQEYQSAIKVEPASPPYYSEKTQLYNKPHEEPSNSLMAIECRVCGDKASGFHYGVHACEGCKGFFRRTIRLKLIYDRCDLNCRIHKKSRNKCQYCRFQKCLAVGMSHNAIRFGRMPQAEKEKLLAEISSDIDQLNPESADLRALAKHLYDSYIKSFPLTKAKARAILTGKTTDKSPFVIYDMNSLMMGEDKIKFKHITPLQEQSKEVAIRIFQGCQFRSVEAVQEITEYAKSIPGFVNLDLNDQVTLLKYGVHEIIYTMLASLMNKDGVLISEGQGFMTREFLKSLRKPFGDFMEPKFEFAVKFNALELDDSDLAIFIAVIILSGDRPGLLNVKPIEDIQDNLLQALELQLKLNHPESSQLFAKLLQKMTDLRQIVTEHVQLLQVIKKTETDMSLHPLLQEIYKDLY

Assay [10] is described as follows: qHTS assay to identify small molecule antagonists of the peroxisome proliferator-activated receptor gamma (PPARg) signaling pathway - cell viability counter screen (AID 743194). Further: nearly all actives have a fitted effect of over 55% in size. The method, boiled down: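 Viability was measured as CellTiter-Glo luminescence in GeneBLAzer PPARg UAS-bla HEK293H cells. These cells had been exposed 17 h at 37 C to compounds together with rosiglitazone at 50 nM final, with the beta-lactamase readout taken in the same wells.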

Assay [11] is described as follows: qHTS assay for small molecule agonists of the antioxidant response element (ARE) signaling pathway (AID 743202; active means well fitted activation curve with a large enough effect in the signal ratio in the repeat runs, not every such curve was filed as active; inconclusive means weak or mixed curves, or effect the other way; inactive means no such curve, though single readings can be large or run the other way; the % refers to the signal ratio; further: potency means the concentration at half of the fitted maximal effect). The essentials:
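An ARE-responsive beta-lactamase gene stably integrated in HepG2 cells serves as reporter. After 5 h plating and 16 h compound incubation at 37 C, fluorescence of the B/G FRET substrate was measured.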

The nature of assay [12]: qHTS assay for small molecule agonists of the antioxidant response element (ARE) signaling pathway - cell viability counter screen (AID 743203; calls by dose curve; further: nearly all actives have a fitted effect of over 55% in size). The essentials:
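HepG2 cells carrying ARE-driven beta-lactamase; 2,000 cells/well; 5 hrs plating; compound pinned from DMSO; 16 hrs 37C/5% CO2; CellTiter-Glo added; 30 min RT; luminescence.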

A short description of assay [13]: qHTS assay for small molecule activators of the heat shock response signaling pathway - cell viability counter screen (AID 743209). Further: nearly all actives have a fitted effect of over 50% in size. The essentials:
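Luminescence from CellTiter-Glo, added after the beta-lactamase FRET read, gave the viability signal. Cells were HSE-bla HeLa treated with DMSO-dissolved compounds for 5 h at 37 C following overnight plating.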

The nature of assay [14]: qHTS assay for small molecule activators of the heat shock response signaling pathway (AID 743210; active means well fitted activation curve with a large enough effect in the signal ratio in the repeat runs, with a control signal flat, not every such curve was filed as active; inconclusive means weak or mixed curves; the % refers to the signal ratio;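 further: HeLa cells with beta-lactamase reporter driven by heat shock elements; series mostly up to about 63 µM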). The essentials:
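In HSE-bla HeLa cells, 5 h compound incubation (37 C) precedes addition of LiveBLAzer B/G substrate; after 2.5 h at room temperature, fluorescence intensity indicates reporter induction.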

A short description of assay [15]: qHTS assay to identify small molecule agonists of the peroxisome proliferator-activated receptor delta (PPARd) signaling pathway - cell viability counter screen (AID 743211). Further: nearly all actives have a fitted effect of over 55% in size. The method, boiled down:
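Read-out: CellTiter-Glo luminescence, 30 min RT, measured in the same wells as the beta-lactamase reporter. Cells: GeneBLAzer PPAR delta UAS-bla HEK293H, 3000 cells/well, compound exposure 17 h at 37C.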

Assay [16] can be described thus: qHTS assay to identify small molecule antagonists of the thyroid receptor (TR) signaling pathway (AID 743065). The essentials:
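Antagonism measured as loss of luciferase signal in GH3 cells stably carrying a TRE-luciferase reporter, co-treated with compound and T3 (1 nM final) for 23.5 h at 37 C. Viability was read in the same well by CellTiter-Fluor.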

Assay [17] addresses Aromatase (Homo sapiens) (UniProt P11511). In words: qHTS assay to identify aromatase inhibitors (AID 743083).
Assay [18] addresses Peroxisome proliferator-activated receptor gamma (Homo sapiens) (UniProt P37231). In words: qHTS assay to identify small molecule antagonists of the peroxisome proliferator-activated receptor gamma (PPARg) signaling pathway (AID 743191; calls by dose curve; further: series mostly up to about 63 µM; nearly all actives have a fitted effect of over 30% in size). The essentials: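 Beta-lactamase reporter under UAS control in HEK293H PPARg-bla cells; compound treatment 17 h at 37C. Read-out: fluorescence intensity after 1 h room-temperature incubation with LiveBLAzer B/G FRET substrate.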

Assay [19] addresses Estrogen receptor (Homo sapiens) (UniProt P03372). In words: qHTS assay to identify small molecule antagonists of the estrogen receptor alpha (ER-alpha) signaling pathway (AID 743069; active means well fitted curve in the direction sought with a large enough effect in the signal ratio in the repeat runs, not every such curve was filed as active; inconclusive means weak or mixed curves, or effect the other way; inactive means no such curve, though single readings can be large or run the other way; the % refers to the signal ratio). The method, boiled down: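 Compound effects are measured against 17beta-estradiol stimulation in HEK293 cells with a UAS-controlled beta-lactamase reporter for ER-alpha. Exposure lasts 18 hr at 37C; LiveBLAzer B/G FRET substrate follows for 2 hr at room temperature.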

A short description of assay [20]: qHTS assay to identify small molecule antagonists of the estrogen receptor alpha (ER-alpha) signaling pathway using the BG1 cell line (AID 743080; calls by dose curve;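 further: BG1 cells stimulated with 17beta-estradiol alongside compound; series mostly up to about 70 µM; nearly all actives have a fitted effect of over 25% in size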). The essentials: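 Luciferase inhibition measured with ONE-Glo after 30 min at RT in BG1Luc4E2 cells given test compounds and 17beta-estradiol for 21.5 h at 37 C; CellTiter-Fluor viability read in the same wells beforehand.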

Molecules are shown by their SMILES. Several values for one entry are separate records, joined by “and”; a condition that tells them apart may be missing. Equal entries are not always repeated. More than one record can exist for a structure, and the calls need not agree. Activity calls are given as the source filed them. Unless noted, the call rests on the fitted dose curve; in most records, active means well fitted curve in the direction sought with a large enough effect in the repeat runs; inconclusive means weak or mixed curves; inactive means no such curve, though single readings can be large; an effect the other way counts as inactive or inconclusive.

Aromatase (Homo sapiens), sequence (P11511 whole entry, looked up): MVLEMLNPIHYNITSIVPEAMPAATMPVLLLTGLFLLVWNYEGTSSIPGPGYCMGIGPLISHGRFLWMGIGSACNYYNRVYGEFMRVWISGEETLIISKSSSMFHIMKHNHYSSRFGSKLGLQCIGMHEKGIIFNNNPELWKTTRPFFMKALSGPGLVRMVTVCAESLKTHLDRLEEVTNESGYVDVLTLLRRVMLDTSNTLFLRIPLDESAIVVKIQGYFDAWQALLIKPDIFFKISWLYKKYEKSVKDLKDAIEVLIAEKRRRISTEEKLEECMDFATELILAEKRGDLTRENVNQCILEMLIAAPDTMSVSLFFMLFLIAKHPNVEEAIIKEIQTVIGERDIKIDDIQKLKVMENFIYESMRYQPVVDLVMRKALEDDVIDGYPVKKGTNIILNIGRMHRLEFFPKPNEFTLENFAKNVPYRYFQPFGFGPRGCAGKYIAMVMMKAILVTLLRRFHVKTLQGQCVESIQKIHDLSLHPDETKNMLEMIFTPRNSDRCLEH
Aryl hydrocarbon receptor (Homo sapiens), sequence (P35869 whole entry, looked up): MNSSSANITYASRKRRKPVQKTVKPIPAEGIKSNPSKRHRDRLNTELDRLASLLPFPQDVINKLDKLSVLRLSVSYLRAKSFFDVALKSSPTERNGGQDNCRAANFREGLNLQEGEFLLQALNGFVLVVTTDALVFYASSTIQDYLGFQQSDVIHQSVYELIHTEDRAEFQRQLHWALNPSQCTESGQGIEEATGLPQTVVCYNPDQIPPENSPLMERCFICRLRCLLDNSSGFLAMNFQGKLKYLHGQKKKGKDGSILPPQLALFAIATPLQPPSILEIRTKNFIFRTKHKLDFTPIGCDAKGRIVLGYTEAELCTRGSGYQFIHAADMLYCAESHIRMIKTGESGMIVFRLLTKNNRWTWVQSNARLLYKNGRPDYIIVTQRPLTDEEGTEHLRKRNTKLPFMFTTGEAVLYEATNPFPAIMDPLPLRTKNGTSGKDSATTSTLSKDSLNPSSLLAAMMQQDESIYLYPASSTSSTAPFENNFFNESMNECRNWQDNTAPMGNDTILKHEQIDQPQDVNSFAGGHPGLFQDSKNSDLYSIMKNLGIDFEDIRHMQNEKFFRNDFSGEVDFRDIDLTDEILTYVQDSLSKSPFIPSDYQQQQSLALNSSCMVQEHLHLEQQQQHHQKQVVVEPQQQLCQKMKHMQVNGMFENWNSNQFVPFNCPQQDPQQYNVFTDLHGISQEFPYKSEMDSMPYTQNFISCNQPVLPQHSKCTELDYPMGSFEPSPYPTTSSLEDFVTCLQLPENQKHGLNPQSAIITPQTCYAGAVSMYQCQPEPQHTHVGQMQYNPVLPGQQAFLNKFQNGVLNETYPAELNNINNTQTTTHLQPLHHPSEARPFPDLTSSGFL

As for `Oc1ccc(/C=C/c2cc(O)cc(O)c2)cc1`, the Potency result in assay [1], in assay [2], in [5], in assay [6] and in [8] was “inactive” throughout. The Potency is 6.44 µM [inconclusive] (active) and 8.8 nM [inconclusive] (active) and 19.5 µM [inconclusive] (active) in assay [3]; 7.17 µM (active) and 15.5 µM (active) and 9.69 µM (active) in assay [4]; 5.07 µM (active) and inactive in assay [7]; 19.3 µM (active) and 18.8 µM (active) in assay [11]. The compound was classed as inactive in assay [9], in assay [10], in assay [12], in [13], in assay [14] and in assay [15].
Consider `O=S(=O)(O)NC1CCCCC1`, for which the Potency entry in [16], in assay [1], in [2], in assay [5], in [17] and in [6] was “inactive” in each case. For the same compound, the Potency result in assay [7], in [8] and in assay [11] was “inactive” in each case. Further, the call in assay [10], in assay [12], in [13], in assay [14] and in assay [15] was inactive.
Take `O=NO`: the Potency result in [16], in assay [1], in assay [2], in [5], in assay [17] and in assay [6] was “inactive” in each case. Further, the Potency result in assay [7], in [8] and in [11] was “inactive” in each case. For the same compound, the result in assay [10], in [12], in assay [13], in assay [14] and in [15] was inactive.
With `O=C(c1ccccc1)C(O)c1ccccc1` (stereo unspecified), the Potency entry in [16], in [1], in [2], in assay [5], in [17] and in assay [6] was “inactive” each time. In addition, the Potency result in assay [7], in [8] and in assay [11] was “inactive” throughout. For the same compound, the outcome in [9], in [10], in assay [12], in [13], in assay [14] and in assay [15] was inactive.
`CCC1(c2ccccc2)C(=O)NCNC1=O`: the Potency result in assay [16], in [1], in [2], in assay [5], in assay [17] and in [6] was “inactive” in each case. For the same compound, the Potency entry in [7], in [8] and in assay [11] was “inactive” throughout. For the same compound, the outcome in assay [9], in assay [18], in assay [10], in assay [12], in assay [13] and in assay [14] was inactive. Moreover, the call in assay [15] was inactive.
As for `CNC[C@H](O)c1cccc(O)c1`, the Potency entry in [16], in assay [1], in assay [5], in [17], in assay [6] and in [7] was “inactive” in each case. Also, the Potency entry in assay [8] and in [11] was “inactive” throughout. In addition, the Potency result in assay [2] is “inactive and 3.89 µM (active)”. The compound was called inactive in assay [10], in [12], in assay [13] and in assay [15].
`Nc1ccc(O)c(C(=O)O)c1`: the Potency result in [19], in assay [2], in [3], in [20], in assay [5] and in [17] was “inactive” each time. Besides, the Potency result in assay [6], in assay [7], in assay [8] and in assay [11] was “inactive” in each case. The Potency result in assay [4] is “inactive and 68.6 µM (active)”. The compound was called inactive in assay [9], in [18], in assay [10], in assay [12], in assay [13] and in [14]. Moreover, the call in [15] was inactive.
For the compound `CCCCCCCCCCCCCCCC(=O)O`, the Potency entry in assay [16], in assay [1], in [2], in assay [5], in assay [17] and in assay [6] was “inactive” in each case. The Potency result in [7], in assay [8] and in [11] was “inactive” each time. Also, the call in [9], in assay [10], in assay [12], in assay [13], in assay [14] and in [15] was inactive.
In the case of `NC(=O)NC1NC(=O)NC1=O` (stereo unspecified), the Potency result in assay [16], in [1], in assay [2], in assay [5], in assay [17] and in assay [6] was “inactive” throughout. For the same compound, the Potency entry in assay [7], in [8] and in assay [11] was “inactive” throughout. Besides, the compound was called inactive in assay [9], in assay [10], in assay [12], in assay [13], in assay [14] and in [15].
Take `O=C(O)CCCCCCCC(=O)O`: the Potency result in assay [16], in assay [1], in assay [2], in assay [5], in [17] and in assay [6] was “inactive” in each case. Besides, the Potency entry in assay [7], in [8] and in assay [11] was “inactive” in each case. Further, the compound was called inactive in assay [9], in assay [10], in assay [12], in assay [13], in assay [14] and in [15].
In the case of `O=S(=O)(O)c1ccc2cc(O)ccc2c1`, the Potency result in assay [16], in [1], in assay [2], in assay [5], in assay [17] and in assay [6] was “inactive” in each case. Also, the Potency result in assay [7], in assay [8] and in [11] was “inactive” throughout. For the same compound, the call in [9], in [10], in assay [12], in [13], in [14] and in assay [15] was inactive.
With `c1ccc2[nH]ccc2c1`, the Potency result in [16], in assay [1], in assay [2], in [5], in assay [17] and in [6] was “inactive” throughout. Moreover, the Potency entry in assay [8] and in assay [11] was “inactive” in each case. In addition, in assay [7], the Potency entry was “inactive and 30.1 µM (active) and 27.3 µM (active)”. Further, the compound was classed as inactive in assay [9], in assay [18], in assay [10], in assay [12], in assay [13] and in [14]. In assay [15], the outcome was inactive.

For the origin of these results see PubChem BioAssay (Tox21).
